According to PubChem BioAssay (NCI):
This is part of a sample that, as a whole, favours compounds with a hit. Of some 83,000 tested, about 20% had one in any assay.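 The test compound was applied at a single concentration to cells in 96-well plates for 48 hours, and percent growth was recorded.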 Values without a mark were called inactive. The source made the active and inactive calls. Rule for the calls: active = growth percent below 10; inactive = the rest.

How the values were obtained:
Assay in all cases: NCI-60 one-dose screen, 48 h (100 = growth as untreated, 0 = no growth, -100 = all killed)
Conditions in all cases: 10 µM unless noted
SR leukemia = tested on: SR leukemia
RPMI-8226 leukemia = tested on: RPMI-8226 leukemia
OVCAR-5 ovarian = tested on: OVCAR-5 ovarian
SK-OV-3 ovarian = tested on: SK-OV-3 ovarian
IGROV1 ovarian = tested on: IGROV1 ovarian
OVCAR-3 ovarian = tested on: OVCAR-3 ovarian
NCI/ADR-RES ovarian = tested on: NCI/ADR-RES ovarian
OVCAR-4 ovarian = tested on: OVCAR-4 ovarian
HS 578T breast = tested on: HS 578T breast

SMILES | growth (SR leukemia) | growth (RPMI-8226 leukemia) | growth (OVCAR-5 ovarian) [%] | growth (SK-OV-3 ovarian) | growth (IGROV1 ovarian) | growth (OVCAR-3 ovarian) | growth (NCI/ADR-RES ovarian) | growth (OVCAR-4 ovarian) [%] | growth (HS 578T breast) [%]
Cn1cc(-c2csc(-c3cn(C(=O)OC(C)(C)C)c4ccc(Br)cc34)n2)c2cccnc21 | 58% | 84.5% | 95.5 | 98.7% | 93.2% | 98.3% | 82.5% |  | 
COc1ccc(-c2nc3ccccn3c2-c2nc3ccc(Cl)cc3[nH]2)cc1 | 70.3% | 43.7% | 102 | 107% | 102% |  | 90.3% | 86 | 93.6
COc1ccc(-c2nc3ncccn3c2-c2nc3ccc(Br)cc3[nH]2)cc1 | 61.1% | 60.6% | 95.6 | 105% | 94% | 72.7% | 87.3% | 101 | 
Oc1cc(/C=C/c2nc(N3CCOCC3)c3cc(Cl)c(Cl)cc3n2)cc(O)c1O | 87.8% | 103% | 102 | 105% | 108% |  | 100% |  | 118
COc1cnc2c(c1)C(=O)c1c-2n(CCCNC2=NCCS2)c(=O)c2cc([N+](=O)[O-])ccc12 | -9.1% (active) | -32.1% (active) | 28.9 | 9.4% (active) | -0.756% (active) | -71.1% (active) | -8.56% (active) |  | 69.9
